# The campaign covered roughly 140,000 compounds. About 860 (0.61%) were called active. The sample holds actives, similar compounds and a random draw of the others, so the mix is not that of the screen. Cut-off read from the data, not from the text of the source: active = inhibition above about 25%; inactive = the rest.
# Target: E3 ubiquitin-protein ligase RBX1 (Homo sapiens) + Cullin-1 (Homo sapiens) (UniProt P62877+Q13616)
# Assay: blocks human RBX1-Cullin-1 di-ubiquitin formation (AID 1347404)
# Conditions: in vitro K48 di-Ub FRET, acceptor:donor ratio, 45 min; at 10 µM; hits give high values
# Sequence of E3 ubiquitin-protein ligase RBX1 (Homo sapiens) + Cullin-1 (Homo sapiens) (P62877 whole entry, looked up): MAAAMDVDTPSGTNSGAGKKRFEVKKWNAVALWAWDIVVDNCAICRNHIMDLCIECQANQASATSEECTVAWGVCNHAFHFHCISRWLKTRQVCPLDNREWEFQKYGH
# Sequence of E3 ubiquitin-protein ligase RBX1 (Homo sapiens) + Cullin-1 (Homo sapiens) (Q13616 whole entry, looked up): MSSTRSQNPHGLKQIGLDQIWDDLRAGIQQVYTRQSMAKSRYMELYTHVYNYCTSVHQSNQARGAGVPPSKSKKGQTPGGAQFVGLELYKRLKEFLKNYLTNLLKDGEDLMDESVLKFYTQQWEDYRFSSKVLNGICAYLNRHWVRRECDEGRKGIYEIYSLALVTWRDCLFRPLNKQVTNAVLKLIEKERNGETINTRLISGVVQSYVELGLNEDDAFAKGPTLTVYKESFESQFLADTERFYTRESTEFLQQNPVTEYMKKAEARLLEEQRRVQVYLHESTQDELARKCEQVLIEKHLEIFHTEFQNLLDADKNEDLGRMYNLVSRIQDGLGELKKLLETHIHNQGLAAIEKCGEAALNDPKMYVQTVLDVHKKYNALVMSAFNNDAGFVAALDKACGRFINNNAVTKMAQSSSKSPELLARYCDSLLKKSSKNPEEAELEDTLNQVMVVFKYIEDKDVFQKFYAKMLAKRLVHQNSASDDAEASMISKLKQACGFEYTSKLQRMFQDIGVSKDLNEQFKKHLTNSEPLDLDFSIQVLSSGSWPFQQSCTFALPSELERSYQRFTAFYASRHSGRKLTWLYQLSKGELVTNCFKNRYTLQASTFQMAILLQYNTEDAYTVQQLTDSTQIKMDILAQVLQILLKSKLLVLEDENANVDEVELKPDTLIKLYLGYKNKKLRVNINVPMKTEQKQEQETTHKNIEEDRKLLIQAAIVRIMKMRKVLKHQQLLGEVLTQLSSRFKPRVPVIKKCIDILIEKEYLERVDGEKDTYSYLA
row,Structure (SMILES),inhibition
1,N#CC1C(=N)OC2=C(C(=O)CCC2)C1c1ccsc1 (centres undefined),6.79% (inactive)
2,Clc1ccccc1CSc1nnc(-c2ccco2)c(-c2ccco2)n1,101% (active)
3,O=C(CSc1nc2scc(-c3ccccc3)c2c(=O)n1-c1ccccc1)c1ccccc1F,8.07% (inactive)
4,CCOc1cc(Br)c(Br)c(C=Nc2cccc(NC(=O)c3ccc(Cl)cc3Cl)c2)c1O,13.5% (inactive)
5,CCn1c2ccccc2c2cc(C=Nc3cccc(Cl)c3C)ccc21,-4.47% (inactive)
6,COc1ccc2nc(SCC#CCSc3nc4ccc(OC)cc4[nH]3)[nH]c2c1,7.63% (inactive)
7,O=C(c1ccc2c(c1)C1C=CCC1C(c1ccccc1)N2)N1CCOCC1 (centres undefined),-11.2% (inactive)
8,CCNC(=O)N1CCNC(=O)C1CC(=O)N1CCN(c2ccc(OC)cc2)CC1 (centres undefined),16.6% (inactive)
9,N#CC1C(=N)OC2=C(CCC/C2=C/c2ccoc2)C1c1ccoc1 (centres undefined),50.6% (active)
10,CC1(C)N=C(SCc2ccccc2Cl)c2ccccc2N1,-9.73% (inactive)
11,O=C(COc1ccccc1Cl)Nc1nncs1,2.7% (inactive)
12,COc1ccc(F)c(-c2nc(CN(C)Cc3nonc3C)c(C)o2)c1,3.31% (inactive)
13,O=C(/C=C/c1ccccc1)Oc1cccc(C(=O)Nc2nc3ccccc3[nH]2)c1,14.2% (inactive)
14,Clc1ccc(-c2csc(NN=C3c4ccccc4-c4ccccc43)n2)cc1,-3.38% (inactive)
15,O=C(Nc1ccccc1O)c1cccc(S(=O)(=O)Nc2ccc(F)cc2)c1,1.23% (inactive)
16,CC(Oc1ccc(F)cc1)C(=O)NC(C)c1ccccc1 (centres undefined),-5.33% (inactive)
17,Cc1ccc(N=C2S/C(=C\c3cc(Cl)ccc3O)C(=O)N2C)cc1C,-0.425% (inactive)
18,CC1(C)CC(=O)C(=Cc2c[nH]c3ccccc23)C(=O)C1,-0.144% (inactive)
19,Nc1nc2cccnc2cc1Br,1.54% (inactive)
20,COc1cc(/C=C(/C)[N+](=O)[O-])c2c(c1Br)CCCO2,-18% (inactive)
21,CCCN1C(=O)/C(=C\c2cn(CC(=O)O)c3ccccc23)C(=O)N(c2ccccc2)C1=S,48.9% (active)
22,COCCCNC(=O)c1ccc2c(c1N)C(=O)c1ccccc1C2=O,5.03% (inactive)
23,COc1ccccc1C(=O)Nc1ccnn1C1CCN(Cc2nccn2C)CC1,9.37% (inactive)
24,CCCOc1ccccc1/C=C1\C(=O)NN(c2cccc(Br)c2)C1=O,20% (inactive)

row,Structure (SMILES),inhibition
1,COCCCN1C(=O)CC(CC(=O)N2CCN(C)C(c3ccccc3)C2)(c2ccccc2OC)C1=O (centres undefined),9.56% (inactive)
2,CCCCCCCCCCCCOc1c(OC)cc(C(=O)O)cc1OC,26.5% (active)
3,Nc1c(C(=O)Nc2ccc(F)c(Cl)c2)sc2nc(-c3ccc(F)cc3)ccc12,-0.694% (inactive)
4,COc1ccc(-c2cc(-c3ccc(C)cc3)nc3sc(C(=O)Nc4ccc(C)cc4C)c(N)c23)cc1OC,7.9% (inactive)
5,COc1cccc(CC2(CO)CCN(C(=O)c3cnn(C(C)C)c3)CC2)c1,4.94% (inactive)
6,COc1ccccc1NC(=O)NC1CC(=O)N(CC(C)(C)C)C1 (centres undefined),-2.73% (inactive)
7,Cc1ccc(Cl)cc1N1CCN(C(=O)C23CC4CC(CC(C4)C2)C3)CC1,-7.78% (inactive)
8,COc1ccc(C(Nc2cc(C)ccn2)c2ccc3cccnc3c2O)c(OC)c1OC (centres undefined),2.02% (inactive)
9,COC(=O)c1ccccc1NC(=O)CCCC(=O)OCC(=O)c1ccc(Br)cc1,1.86% (inactive)
10,Cc1cc(OC(C)C(=O)N2CCN(c3ccccc3)CC2)cc(C)c1Cl (centres undefined),12.3% (inactive)
11,CCOC(=O)c1cc(N2C(=O)c3cccc4cccc(c34)C2=O)ccc1Cl,-1.46% (inactive)
12,CC(C)C1=NN2C(=N)/C(=C/c3cccc(OCc4ccc(F)cc4)c3)C(=O)N=C2S1,-4.78% (inactive)
13,CCN1CCN(c2nc(-c3ccc(OC)cc3)cc(=O)[nH]2)CC1,5.84% (inactive)
14,Cc1cc(Oc2cc(-n3[nH]c(=O)c4ccccc4c3=O)nc(-c3ccccc3)n2)cc(C)c1Cl,7.28% (inactive)
15,CN1C(=O)C(C(=NCc2ccccc2)c2nn[nH]n2)C(=O)c2ccccc21 (centres undefined),2.67% (inactive)
16,CC(C)NC(=O)Cc1coc2ccc(C(C)(C)C)cc12,5.19% (inactive)
17,N=C1/C(=C/c2cccc(OC(=O)c3ccc(Cl)cc3)c2)C(=O)N=C2SC(c3cccs3)=NN12,49.6% (active)
18,O=C([C@@H]1C[C@H]1c1ccccc1)N1CCOc2ccc(CN3CCN(c4ncccn4)CC3)cc2C1,-2.65% (inactive)
19,O=C(C[n+]1c2ccccc2n2nc3c(cc21)c1cccc2cccc3c21)Nc1nc2ccccc2[nH]1,93.1% (active)
20,Cc1ccc(C2=NC(=O)OC2(C)C)c(C)c1,2.99% (inactive)
21,N#Cc1c(-c2ccccc2)c(-c2ccccc2)n[nH]c1=O,49.7% (active)
22,O=C(NNc1cc(N2CCCC2)nc(N2CCCC2)n1)c1ccccc1,31.7% (active)
23,c1ccc2c(Sc3ncnc4sc5c(c34)CCCC5)c[nH]c2c1,0.643% (inactive)
24,CC(=O)Nc1ccc(OC(=O)c2cccc(C)c2)cc1,-0.55% (inactive)

row,Structure (SMILES),inhibition
1,CCN(Cc1nccn1C)C(=O)c1ccc(N(C)CC2CCCCN2C)nc1 (centres undefined),-0.562% (inactive)
2,O=C(O)c1cccc(N2N=C(c3ccc4c5c(cccc35)C(=O)N(c3ccccc3)C4=O)CC2c2ccccc2)c1 (centres undefined),44.6% (active)
3,COc1cc(C(=O)N/N=C(/C)c2cccnc2)cc(OC)c1OC,-15.1% (inactive)
4,O=C(O)c1cc2c(s1)C=Cc1ccccc1C2,4.96% (inactive)
5,CCN(CC1CCCN(CCc2cccc(OC)c2)C1)C1CCN(C(C)=O)CC1 (centres undefined),-12.6% (inactive)
6,CCOC(=O)c1cnc2c(C)cc(Cl)cc2c1N1CCN(Cc2ccccc2)CC1,-3.19% (inactive)
7,O=C(COC(=O)c1cc(Cl)c(Cl)cc1C(=O)OCC(=O)c1ccccc1)c1ccccc1,7.68% (inactive)
8,COc1cc(OC)c(OC)cc1CN1CC[C@@H](N2CCC(O)CC2)[C@H](O)C1,13% (inactive)
9,COc1cc(C(=O)O)ccc1OC(=O)C1CCCCC1,2.41% (inactive)
10,CCOc1cccc2c1N[C@@H](c1ccc(C(=O)O)cc1)[C@H]1CC=C[C@@H]21,68.9% (active)
11,Cc1ccc(NC(=O)c2c(N)sc3c2CCC3)c(C)c1,43.1% (active)
12,CN(C)/C=C/c1c(C#N)c(=O)oc2ccccc12,9.69% (inactive)
13,Cc1ccc(C)c(NC(=O)NC2CCCc3ccccc32)c1 (centres undefined),-5.58% (inactive)
14,CCC(C)C(=O)Nc1ccc(I)cc1 (centres undefined),3.94% (inactive)
15,COc1ccccc1-c1nc(CN2CCCC2c2n[nH]c(=O)[nH]2)c(C)o1 (centres undefined),-4.69% (inactive)
16,COCCN(CC1CCN(Cc2ccccc2F)CC1)C(=O)CCCN1CCCCC1=O,14.5% (inactive)
17,Cc1ccc(NC(=O)C(=O)NC(=O)c2n[nH]c3c2CCCC3)cc1,2.41% (inactive)
18,Cc1cc(/C=C2/C(=N)N3N=C(c4ccccc4Cl)SC3=NC2=O)c(C)n1-c1ccc(Cl)cc1Cl,2.61% (inactive)
19,Cn1c(CC(=O)c2ccc(F)cc2)nccc1=O,2.65% (inactive)
20,COc1cc(C2C3=C(CCCC3=O)OC3=C2C(=O)CCC3)ccc1OCC(=O)Nc1ccccc1,-1.19% (inactive)
21,Cc1ccc(-c2c3nnc4ccccc4c3nc3sc4c(=O)[nH]c(C)nc4c23)cc1,6.93% (inactive)
22,CCc1ccccc1-c1nc2c(cnn2C)[nH]1,5.57% (inactive)
23,Cc1cc(N2C(=O)C(=O)C(C(=O)c3ccc(F)cc3)C2c2ccccc2)no1 (centres undefined),-4.72% (inactive)
24,CCN(CC)C(=O)c1sc(NC(=O)C(Sc2ccccc2)c2ccccc2)c(C#N)c1C (centres undefined),2.76% (inactive)

row,Structure (SMILES),inhibition
1,N#Cc1ccc(-c2nc3cc(C#N)c(C#N)cc3nc2-c2ccccc2)cc1C#N,0.0365% (inactive)
2,O=[N+]([O-])c1ccccc1/C=N/Nc1nc2c(s1)CCCC2,-4.02% (inactive)
3,COc1ccc(C(=O)CC=Nc2ccc(Oc3ccccc3Cl)cc2)cc1OC,11.3% (inactive)
4,O=C(CC1C(=O)NCCN1CCc1ccccc1)NCCCn1ncc2ccccc21 (centres undefined),0.369% (inactive)
5,c1ccc(-c2oc(-c3ccccc3)c(-c3ccccc3)c2-c2ccccc2)cc1,-5.11% (inactive)
6,COc1ccc2c(c1)OC(C)CN(Cc1ccc3cccnc3c1)C2 (centres undefined),1.92% (inactive)
7,O=C(Nc1cccc(Cl)c1)C(=S)NCc1ccco1,3.18% (inactive)
8,Clc1cccc(N2N=C(c3cccs3)CC2c2ccccc2)c1 (centres undefined),-9.66% (inactive)
9,COc1cccc(OC)c1C(=O)Oc1ccc(Br)cc1Br,3.84% (inactive)
10,C=CCN1C(=O)N=C(Cc2ccc(-c3cccc(F)c3)o2)C1=O,2% (inactive)
11,COc1cc(/C=C2\C(=N)N3N=C(Cc4cccs4)SC3=NC2=O)cc(OC)c1OC,6.55% (inactive)
12,CCOc1ccc(Cl)cc1S(=O)(=O)N1CCCCC1C (centres undefined),3.07% (inactive)
13,Cc1cccc(-n2c(C)c(C)n3c4c(=O)n(CCCO)c(=O)n(C)c4nc23)c1,-0.432% (inactive)
14,Clc1ccc(-c2cc3ccccc3o2)cc1,-1.45% (inactive)
15,CSc1ccc(C2C3=C(CCCC3=O)OC(=N)C2C#N)cc1 (centres undefined),3.66% (inactive)
16,O=C(O)c1cc(-c2ccc(CC3=NC(=S)N(c4ccc(Cl)cc4)C3=O)o2)ccc1Cl,101% (active)
17,O=C(c1nn2c(C(F)(F)F)c3c(nc2c1Cl)-c1ccccc1CC3)N1CCN(c2ccc(F)cc2)CC1,-4.56% (inactive)
18,Clc1ccccc1CSc1nncn2c1cc1occc12,6.61% (inactive)
19,CCOc1cc(/C=C2/SC(=O)N(C(C)C)C2=O)ccc1O,-0.43% (inactive)
20,Cc1cc(O)c(C(=O)C2=CSc3nnc(-c4ccccc4)n3N=C2)cc1Cl,2.34% (inactive)
21,O=C(Nc1ccc(S(=O)(=O)O)c2ccccc12)c1ccc(C(=O)Nc2ccc(S(=O)(=O)O)c3ccccc23)cc1,2.57% (inactive)
22,CCn1c2ccccc2c2cc(NS(=O)(=O)c3ccc(Cl)nc3)ccc21,-11.1% (inactive)

# — PubChem BioAssay AID1347404 (Pan Lab, Icahn School of Medicine at Mount Sinai, 2020)
